Sampled rows, rich in hits. Any-hit rate of the full collection: about 1.1%.
NCOA3 inh – inhibits human SRC3 coactivator; inhibition, % at 3.6 µM; AID 588352; 0.17% of 360,000 active; Q9Y6Q9; HEK293 GAL4-SRC3 luciferase reporter, luminescence;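 active means inhibition above a per-campaign cutoff, the mean of all compounds plus 3 SD, cut at about 60% in these data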;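 further: 0% = DMSO-treated cells and 100% = gossypol-treated cells at 36 µM; higher means less SRC3-driven luciferase light from the GAL4 reporter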
NCOA1 inh – human NCOA1 inhibition; Q15788; HEK293 GAL4-SRC1 luciferase reporter, luminescence; inhibition, % at 3.6 µM; 0.12% of 360,000 active; AID 588354;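 active means inhibition above the campaign mean plus 3 SD, with each screening campaign given its own cutoff, cut at about 60% in these data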;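 further: 0% = DMSO treated cells and 100% = gossypol at 36 µM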
GalR3 antagonist – human GalR3 antagonism | O60755 | HEK293 GalR3-CNG cAMP membrane potential fluorescence; galR3 body fused to GalR1 C-terminus | inhibition, % at 3 µM | 0.44% of 360,000 active;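 active means inhibition above the screen-wide average plus 3 SD, cut at about 13% in these data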;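 further: forskolin and galanin both at EC90 stimulate the cells; cAMP rise reported by CNG channel membrane potential dye signal; 0% = forskolin plus galanin with DMSO and 100% = forskolin alone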
Target sequence (O60755 1-299 limits assumed): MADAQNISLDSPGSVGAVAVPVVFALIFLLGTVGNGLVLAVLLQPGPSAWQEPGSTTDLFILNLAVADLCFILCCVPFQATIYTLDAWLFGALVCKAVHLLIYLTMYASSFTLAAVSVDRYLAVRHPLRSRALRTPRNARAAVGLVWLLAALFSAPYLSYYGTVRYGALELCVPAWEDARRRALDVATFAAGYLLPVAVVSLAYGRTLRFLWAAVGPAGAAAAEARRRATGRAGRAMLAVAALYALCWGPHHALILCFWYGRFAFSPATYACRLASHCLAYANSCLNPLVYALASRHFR
LRH-1 inv ag – NR5A2 inverse agonism in reporter assay; HEK293T StAR-luciferase reporter, LRH-1 transfected, 24 h; O00482; inhibition, % at 3.6 µM; 0.13% of 360,000 active;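 active means inhibition above the mean inhibition of all tested compounds plus 3 SD, cut at about 73% in these data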;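 further: 0% = DMSO wells and 100% = reporter-only cells lacking LRH-1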
NCOA2 inhibitor – human SRC2 (NCOA2) inhibition | Q15596 | 0.17% of 370,000 active | HEK293 GAL4-SRC2 luciferase reporter, luminescence | inhibition, % at 9 µM;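 active means inhibition above the mean inhibition of all tested compounds plus 3 SD, set per campaign, cut at about 52% in these data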;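 further: 0% = DMSO treated cells and 100% = cells given Gossypol at 36 µM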
COUP-TFII inh – NR2F2 (human) inhibition, primary screen; 0.7% of 370,000 active; inhibition, % at 8.6 µM; AID 686940; HEK293T NGFI-A luciferase reporter, luminescence; P24468;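 active means inhibition above a per-plate cutoff, mean inhibition of test wells between control levels plus 3 SD, cut at about 38% in these data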;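 further: cells cotransfected with COUP-TFII expression vector driving the NGFI-A reporter; 0% = median of COUP-TF2 test wells and 100% = reporter-only cells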
Target sequence (P24468 whole entry, looked up): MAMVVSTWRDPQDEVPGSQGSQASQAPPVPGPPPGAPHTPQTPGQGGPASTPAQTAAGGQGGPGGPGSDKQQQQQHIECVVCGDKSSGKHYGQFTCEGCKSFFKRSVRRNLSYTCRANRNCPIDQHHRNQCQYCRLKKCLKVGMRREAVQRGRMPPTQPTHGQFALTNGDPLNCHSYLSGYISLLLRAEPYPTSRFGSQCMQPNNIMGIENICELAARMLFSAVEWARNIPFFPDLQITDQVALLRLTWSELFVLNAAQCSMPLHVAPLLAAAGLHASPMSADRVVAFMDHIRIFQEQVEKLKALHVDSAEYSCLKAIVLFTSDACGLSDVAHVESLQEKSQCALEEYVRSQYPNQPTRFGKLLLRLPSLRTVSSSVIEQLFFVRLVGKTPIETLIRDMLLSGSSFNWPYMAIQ
GalR3 conf – GalR3 (human) antagonism, confirmation; inhibition, % at 3 µM; 59% of 1,600 active; HEK293 GalR3 CNG cAMP biosensor, membrane potential fluorescence; galR3 fused to GalR1 carboxy tail; challenged with forskolin and galanin at EC90; shares compounds with GalR3 antagonist;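 active means inhibition above the primary screen's cutoff, the mean inhibition of all screened compounds plus 3 SD, cut at about 13% in these data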;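 further: 0% = forskolin plus galanin and 100% = forskolin alone with DMSO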
HEK-CNG parental – acts as nonspecific agonist in parental HEK-CNG cells | activation, % at 3 µM | shares compounds with GalR3 antagonist | HEK293-CNG parental cells, cAMP membrane potential fluorescence; normalised: DMSO wells 0%, forskolin wells 100% | AID 652268 | 10% of 1,600 active; in the data active means activation above about 1.3%
* hit, by the source's call; / = not tested or not shown.

SMILES | NCOA3 inh | NCOA1 inh | GalR3 antagonist | LRH-1 inv ag | NCOA2 inhibitor | COUP-TFII inh | others
OCc1cc(C(O)CNCCCCCCOCCCCc2ccccc2)ccc1O (stereo unspecified) | -13 | -16 | 19* | -22 | -32 | -48 | GalR3 conf=32*;HEK-CNG parental=9.1*
COc1ccc(S(=O)(=O)N2CCN(CCO)CC2)cc1-c1nnc2c3ccccc3c(C)nn12 | -2 | -8 | 11 | 14 | -21 | -8
O=C(Nc1ccc(Br)cc1)OCCN1CCCC12CCC(c1ccccc1)CC2 (stereo unspecified) | / | / | / | / | / | 4
CC(=O)Nc1ccc(-c2ccnc3c2CC(C)(C(=O)NCc2ccco2)O3)cc1 (stereo unspecified) | 10 | 9 | -7 | 23 | 1 | 2
CC1=CC(C)(C)n2c(O)c(N=NC(N)=S)c3c(C)ccc1c32 | -4 | 1 | 14* | 11 | 8 | -21 | GalR3 conf=8;HEK-CNG parental=-2
NC(=O)c1cccnc1Nc1ccccc1Cl | 0 | -6 | 19* | -23 | -16 | -2 | GalR3 conf=-6;HEK-CNG parental=0
COc1ccc2c(c1)c(C(C)=O)c(C)n2-c1ccccc1 | 30 | 26 | -2 | -11 | 31 | 13
O=C(Nc1ccc(N2CCN(c3ccc(C(F)(F)F)cn3)CC2)nc1)c1cccs1 | 2 | 9 | -3 | -11 | 21 | 8
CCOC(=O)C1=C(C)NC2=C(C(=O)CCC2)C1c1cn(Cc2ccc(Cl)cc2Cl)nc1-c1ccccc1 (stereo unspecified) | 16 | -7 | 16* | 0 | -2 | -11 | GalR3 conf=13*;HEK-CNG parental=6.2*
COc1cccc(C2NC(=S)N(Cc3ccc(Br)cc3)C(C)=C2C(C)=O)c1 (stereo unspecified) | / | / | -7 | / | -14 | 19
Cc1ccc(OCC(=O)OCC(=O)Nc2sccc2C(N)=O)cc1C | -8 | -9 | 27* | 3 | 10 | -14 | GalR3 conf=3;HEK-CNG parental=0
COc1cc2c(cc1OC)C(=O)C(c1ccc3c(c1)OCO3)CC2 (stereo unspecified) | 0 | -11 | -6 | -7 | 12 | 4
CCN(CC)c1ccc(Nc2cc3n(c(=O)n2)CCc2cc(OC)c(OC)cc2-3)cc1 | -55 | -59 | 47* | 0 | -31 | -12 | GalR3 conf=64*;HEK-CNG parental=0
Cc1ccccc1NC(=O)c1cccc2c1-c1ccccc1C2=O | / | / | / | / | -4 | -17
COc1ccccc1Cc1c(-c2ccco2)nc2ccc(Cl)cn12 | -6 | -24 | 28* | -22 | -22 | -10 | GalR3 conf=18*;HEK-CNG parental=0
Cc1ccc2c(c1)C(=O)C(=O)N2CC(=O)Nc1ccccc1NC(=O)c1ccccn1 | 4 | -7 | 20* | 3 | -4 | 5 | GalR3 conf=5;HEK-CNG parental=1
CCOC(=O)c1cccc(NC(=O)CN(C)S(=O)(=O)c2cc3ccccc3s2)c1 | / | / | / | / | -6 | 4
COC(=O)[C@]12C[C@H](CC(=O)NCc3cccs3)C(=O)N(Cc3ccc(Cl)cc3Cl)C1=C[C@H](C(C)C)O[C@@H]2C1CC1 | / | / | / | / | 1 | 16
CCOC(=O)C1=CCN(S(=O)(=O)c2ccc(Br)cc2)C1c1ccc(F)cc1 (stereo unspecified) | / | / | -7 | / | 19 | -3
O[C@H]1C[C@H](c2ccccc2)N(CC2CCCCC2)C[C@@H]1n1cc(C2CC2)nn1 | -29 | 0 | -6 | -29 | -12 | -13
N#CC(C#N)=C(Nc1ccc(F)cc1)SCc1cccc(F)c1 | 27 | 24 | 91* | 36 | 13 | 36 | GalR3 conf=35*;HEK-CNG parental=0
Cc1nc(S(=O)(=O)Cc2ccccc2Cl)nc2c1CCC2 | 9 | -11 | 27* | 15 | 13 | -2 | GalR3 conf=3;HEK-CNG parental=0
Cc1cc(-c2ccccc2)cc(=O)[nH]1 | 2 | -36 | 19* | 25 | -21 | 5 | GalR3 conf=12;HEK-CNG parental=0
Cc1ccc(-c2cc(C(=O)NN=Cc3cccc(Oc4ccccc4)c3)[nH]n2)cc1C | / | / | / | / | -33 | -22
COc1ccc(NC(=O)c2ccc(-c3c(C)noc3C)c3ccoc23)cn1 | -22 | -1 | 44* | -25 | -88 | -82 | GalR3 conf=8;HEK-CNG parental=1
SMILES | NCOA3 inh | NCOA1 inh | GalR3 antagonist | LRH-1 inv ag | NCOA2 inhibitor | COUP-TFII inh | others
CN(C(=O)c1ccc(NC(=O)Cc2cccc(NC(=O)C3CCCN(C(=O)CCc4ccccc4)C3)c2)cc1)C1CCCC1 (stereo unspecified) | 8 | 6 | -4 | -6 | -6 | 23
C[C@H](CO)N1C[C@H](C)[C@@H](CN(C)C(=O)Nc2ccc(C(F)(F)F)cc2)OCc2cn(nn2)CCCC1=O | / | / | -6 | / | -29 | -12
COCc1cc(N2CCNC[C@H]2C)ccc1N1CCN(Cc2ccccc2)[C@H](C)C1 | / | / | -4 | / | 4 | -19
CN(CC1CCCO1)S(=O)(=O)c1ccc(C(=O)Nc2ccc3c(c2)OCO3)cc1 (stereo unspecified) | -19 | -7 | 2 | 0 | -16 | 9
C#CCNC(=O)C[C@H]1C[C@@]2(C(=O)OC)C(=C[C@H](COCc3ccccc3)O[C@@H]2C)N(CCCCCCCC)C1=O | / | / | / | / | -5 | 1
Cc1cccc(N2CC(C(=O)Nc3ccc(S(=O)(=O)N4CCOCC4)cc3)CC2=O)c1C (stereo unspecified) | -3 | -5 | -6 | 9 | -13 | 6
Clc1cccc(N2CCN(CCNc3nc4ccccc4n4cnnc34)CC2)c1 | 2 | 4 | / | 2 | / | /
CC(=O)c1ccc(NC(=O)Nc2ccc(Br)cc2C)cc1 | 22 | 0 | 13* | -3 | 19 | 0 | GalR3 conf=-3;HEK-CNG parental=0
C=CC[C@@H](Cc1ccc(F)cc1)C(=O)OC[C@H]1CCCN1C(=O)[C@H](CC=C)CC(=O)NCCO | 4 | -4 | 14* | -2 | 4 | 10 | GalR3 conf=4;HEK-CNG parental=0
COc1ccc(/C=N/NC(=O)CN(CCc2ccccc2)S(=O)(=O)c2ccc(NC(C)=O)cc2)cc1OC | -8 | -2 | 17* | 0 | -38 | -11 | GalR3 conf=29*;HEK-CNG parental=0
CCOc1ccc(CN(C(=O)c2cc(=O)c3cc(C)cc(C)c3o2)C2CCS(=O)(=O)C2)cc1 (stereo unspecified) | -9 | 8 | 17* | 11 | -18 | -9 | GalR3 conf=2;HEK-CNG parental=0
COc1cc(/C=N/NC(=S)N/N=C/c2cc(OC)c(OC)c(OC)c2)cc(OC)c1OC | -25 | -4 | 20* | 6 | -31 | -35 | GalR3 conf=16*;HEK-CNG parental=0
O=C(Nc1ccc2c(c1)C(=O)OC2)c1ccc(C(F)(F)F)cc1 | -12 | -19 | -9 | 5 | -15 | 12
COC(OC)c1ccnc(-c2ccc(OC(=O)c3cccs3)cc2)n1 | 1 | -29 | 17* | -12 | -14 | -2 | GalR3 conf=5;HEK-CNG parental=0
Cn1c(N)c(C(=O)COC(=O)CC(NC(=O)c2ccccc2Cl)c2ccccc2)c(=O)n(C)c1=O (stereo unspecified) | 7 | 5 | 14* | 2 | 22 | 4 | GalR3 conf=-4;HEK-CNG parental=0
O=C1CCCN1CCCNc1nc(NCc2cccs2)nc2ccsc12 | 2 | 1 | -9 | -8 | 21 | -1
O=C(O)CCCCCCCCCCP(=O)(c1ccccc1)c1ccccc1 | 18 | -14 | 13* | -8 | 0 | 19 | GalR3 conf=-2;HEK-CNG parental=0
COCc1[nH]nc2c1C(c1ccc(C)cc1)N(Cc1ccccc1)C2=O (stereo unspecified) | / | / | -7 | / | -1 | 13
O=C(CCCCl)Oc1ccc2cc(-c3ccc4ccccc4n3)c(=O)oc2c1 | -14 | -1 | 14* | -10 | 10 | -7 | GalR3 conf=13*;HEK-CNG parental=0
